Many of the other results were omitted from the sample, so hits are more common in it than they were.
Pf apPOL inh = Pf-apPOL DNA polymerase inhibition. Recombinant Pf-apPOL, molecular beacon fluorescence, 1.5 h. inhibition, % at 10 µM. 210,000 tested, 0.25% active. AID 1794808
mHTT CaM bind = disrupts binding of mutant huntingtin to calmodulin; inhibition, % at 15 µM; 190,000 tested, 3.6% active; AlphaScreen His-mHTT/GST-CaM binding, luminescence; AID 1671202; P42858;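 note: 0% = both proteins with DMSO and 100% = one protein alone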
Target sequence (P42858 whole entry, looked up, stated change not applied): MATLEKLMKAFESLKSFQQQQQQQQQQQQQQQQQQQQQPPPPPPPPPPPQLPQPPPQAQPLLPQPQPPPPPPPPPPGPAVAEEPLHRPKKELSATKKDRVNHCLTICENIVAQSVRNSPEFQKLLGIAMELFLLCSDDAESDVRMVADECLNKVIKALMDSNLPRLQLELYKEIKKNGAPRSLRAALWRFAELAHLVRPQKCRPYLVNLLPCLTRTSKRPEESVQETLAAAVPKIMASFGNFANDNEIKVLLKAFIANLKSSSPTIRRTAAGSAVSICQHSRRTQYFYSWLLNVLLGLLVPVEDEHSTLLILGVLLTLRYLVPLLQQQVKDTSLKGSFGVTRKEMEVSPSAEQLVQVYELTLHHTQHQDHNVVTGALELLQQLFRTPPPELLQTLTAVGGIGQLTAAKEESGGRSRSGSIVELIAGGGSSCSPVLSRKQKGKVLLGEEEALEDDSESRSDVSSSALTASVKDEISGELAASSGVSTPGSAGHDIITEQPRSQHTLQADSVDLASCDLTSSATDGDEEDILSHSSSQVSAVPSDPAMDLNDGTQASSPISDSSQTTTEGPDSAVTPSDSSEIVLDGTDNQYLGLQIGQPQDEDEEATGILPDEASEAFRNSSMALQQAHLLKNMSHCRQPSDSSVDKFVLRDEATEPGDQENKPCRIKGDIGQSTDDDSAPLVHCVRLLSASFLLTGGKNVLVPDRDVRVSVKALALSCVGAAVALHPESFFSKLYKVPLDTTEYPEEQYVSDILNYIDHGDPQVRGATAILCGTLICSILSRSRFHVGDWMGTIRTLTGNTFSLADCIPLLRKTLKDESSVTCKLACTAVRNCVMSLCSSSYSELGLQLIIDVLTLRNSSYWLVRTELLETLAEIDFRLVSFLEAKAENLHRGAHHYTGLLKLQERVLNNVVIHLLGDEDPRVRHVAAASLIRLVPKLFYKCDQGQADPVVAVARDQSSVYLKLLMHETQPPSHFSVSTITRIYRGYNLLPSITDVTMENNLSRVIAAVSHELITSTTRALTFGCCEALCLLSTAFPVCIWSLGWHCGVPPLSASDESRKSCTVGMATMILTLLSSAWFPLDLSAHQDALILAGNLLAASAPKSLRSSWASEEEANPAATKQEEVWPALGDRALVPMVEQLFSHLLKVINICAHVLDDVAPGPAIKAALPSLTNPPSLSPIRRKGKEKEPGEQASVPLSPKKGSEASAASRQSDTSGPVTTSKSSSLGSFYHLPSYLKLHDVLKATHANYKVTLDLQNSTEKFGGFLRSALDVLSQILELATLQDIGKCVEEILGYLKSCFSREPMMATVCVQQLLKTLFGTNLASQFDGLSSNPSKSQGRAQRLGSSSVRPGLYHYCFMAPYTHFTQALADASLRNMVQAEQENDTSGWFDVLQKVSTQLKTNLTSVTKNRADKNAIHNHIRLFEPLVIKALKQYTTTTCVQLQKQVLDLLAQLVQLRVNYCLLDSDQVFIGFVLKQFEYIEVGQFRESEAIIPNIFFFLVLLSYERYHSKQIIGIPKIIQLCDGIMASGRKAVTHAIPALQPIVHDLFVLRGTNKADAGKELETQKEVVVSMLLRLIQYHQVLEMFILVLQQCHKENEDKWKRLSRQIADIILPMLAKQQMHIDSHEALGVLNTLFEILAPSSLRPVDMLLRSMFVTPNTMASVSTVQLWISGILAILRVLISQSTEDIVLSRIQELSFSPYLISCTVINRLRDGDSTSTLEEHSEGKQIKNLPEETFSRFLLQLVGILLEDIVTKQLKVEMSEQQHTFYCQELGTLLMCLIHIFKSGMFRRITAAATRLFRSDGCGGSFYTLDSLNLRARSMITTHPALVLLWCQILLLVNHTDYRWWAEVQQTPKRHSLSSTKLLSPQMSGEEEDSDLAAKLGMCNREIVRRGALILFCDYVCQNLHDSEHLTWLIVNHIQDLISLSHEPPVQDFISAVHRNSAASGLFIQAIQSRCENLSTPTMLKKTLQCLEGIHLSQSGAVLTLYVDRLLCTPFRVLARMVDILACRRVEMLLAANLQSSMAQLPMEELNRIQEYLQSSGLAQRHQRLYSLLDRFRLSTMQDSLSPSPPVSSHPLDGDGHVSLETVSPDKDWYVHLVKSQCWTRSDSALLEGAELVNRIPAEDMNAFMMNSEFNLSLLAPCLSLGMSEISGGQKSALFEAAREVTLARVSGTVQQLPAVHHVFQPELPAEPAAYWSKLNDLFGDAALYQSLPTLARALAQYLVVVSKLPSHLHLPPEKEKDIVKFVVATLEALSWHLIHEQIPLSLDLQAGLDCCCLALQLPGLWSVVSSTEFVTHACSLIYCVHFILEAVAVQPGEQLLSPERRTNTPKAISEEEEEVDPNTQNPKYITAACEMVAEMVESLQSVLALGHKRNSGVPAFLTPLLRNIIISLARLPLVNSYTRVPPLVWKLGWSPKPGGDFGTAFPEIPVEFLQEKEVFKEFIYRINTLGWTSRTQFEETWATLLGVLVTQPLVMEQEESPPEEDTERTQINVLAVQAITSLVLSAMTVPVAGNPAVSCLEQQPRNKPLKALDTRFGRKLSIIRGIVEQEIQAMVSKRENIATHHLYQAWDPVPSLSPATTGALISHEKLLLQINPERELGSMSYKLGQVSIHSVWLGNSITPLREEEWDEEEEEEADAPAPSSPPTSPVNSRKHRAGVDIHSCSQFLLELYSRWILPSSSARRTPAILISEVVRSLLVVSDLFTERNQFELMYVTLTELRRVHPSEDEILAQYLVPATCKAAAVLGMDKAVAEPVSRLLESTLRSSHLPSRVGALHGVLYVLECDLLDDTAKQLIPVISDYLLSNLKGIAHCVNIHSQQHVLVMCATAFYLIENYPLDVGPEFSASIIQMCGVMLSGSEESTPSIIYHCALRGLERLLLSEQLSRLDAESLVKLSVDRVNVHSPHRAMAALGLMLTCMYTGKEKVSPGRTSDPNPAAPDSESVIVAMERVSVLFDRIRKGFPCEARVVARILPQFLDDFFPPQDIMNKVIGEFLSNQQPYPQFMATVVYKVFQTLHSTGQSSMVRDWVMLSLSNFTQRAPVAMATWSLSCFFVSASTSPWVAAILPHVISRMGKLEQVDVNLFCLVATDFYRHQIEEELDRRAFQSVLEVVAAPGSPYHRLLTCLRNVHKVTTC
An asterisk follows results filed as active; ! = a repeat was not active. Cut-off read from the data, not from the text of the source: active = inhibition above about 50%; inactive = the rest.

How did COc1cccc(NC(=O)c2cc3c(n2C)CCN(Cc2ccc(F)cc2)C3)c1 do in these assays?
Pf apPOL inh: -6; mHTT CaM bind: 26

How did CC1(C)C(C=C(Cl)Cl)C1C(=O)Nc1ccc(S(N)(=O)=O)cc1 (stereo not given) do in these assays?
Pf apPOL inh: -3; mHTT CaM bind: 2

What do the screens show for `CCCN(C)C(=O)CC1Sc2ncccc2N(CC(C)C)C1=O` (stereo not given)?
Pf apPOL inh: -2; mHTT CaM bind: -5

What do the screens show for `CC(=O)Nc1ccc(NC(=O)c2c(-c3ccccc3Cl)noc2C)cc1`?
Pf apPOL inh: 8; mHTT CaM bind: 0

What do the screens show for `O=C(CSCc1ccc(F)cc1)N1CCC2(CC1)Nc1cc(F)ccc1-n1cccc12`?
Pf apPOL inh: -1; mHTT CaM bind: 100*

What do the screens show for `Cc1ccc(C)n1-c1ccc(C(=O)ON2C(=O)CCC2=O)cc1`?
Pf apPOL inh: 82*

What do the screens show for `O=[N+]([O-])C(/C=C(\Cl)[N+](=O)[O-])=C(Nc1ccccc1)Nc1ccccc1`?
Pf apPOL inh: -2; mHTT CaM bind: 63*

How did O=C(c1ccc(-c2cccnc2)nc1)N1CCN(c2ccc(Cl)cc2)CC1 do in these assays?
Pf apPOL inh: -5; mHTT CaM bind: 0

What do the screens show for `Cn1c(Cl)cnc1C1CC(c2cc(Cl)ccc2O)=NN1` (stereo not given)?
Pf apPOL inh: 3; mHTT CaM bind: 67*

Results for Cc1ccc(CN2C(=O)NC3(CCN(C(=O)COc4cccc(C)c4)CC3)C2=O)cc1 ?
Pf apPOL inh: -7; mHTT CaM bind: 5

What do the screens show for `O=C(c1ccc(Br)cc1)N1CCN(Cc2noc3ccccc23)CC1`?
Pf apPOL inh: -1; mHTT CaM bind: 3

Results for CSc1nnc2c(n1)OC(c1cc3c(cc1Br)OCO3)Nc1ccccc1-2 (stereo not given) ?
Pf apPOL inh: 85*; mHTT CaM bind: 0

Results for Cc1ccccc1C(=O)N1CCc2c(c(C(=O)NCc3ccc(F)cc3)nn2C)C1 ?
Pf apPOL inh: -12; mHTT CaM bind: 35

What do the screens show for `O=C(Nc1ccc2nc(-c3ccco3)c(-c3ccco3)nc2c1)N1CCN(c2ccccn2)CC1`?
Pf apPOL inh: -13; mHTT CaM bind: 66*

How did COc1ccc(CN2C(=O)c3ccccc3C2C(=O)NC2CCCCCCC2)c(OC)c1 (stereo not given) do in these assays?
Pf apPOL inh: -20; mHTT CaM bind: 19

What do the screens show for `COc1ccc(CN(CCC(c2ccc3c(c2)OCO3)c2ccccc2OC)C(C)=O)cc1OC` (stereo not given)?
Pf apPOL inh: -6; mHTT CaM bind: 68*

Results for Cc1ccnc(NC(=O)Nc2ccc(F)cc2)c1 ?
Pf apPOL inh: -8; mHTT CaM bind: -1

What do the screens show for `Fc1ccc(C2CC(c3ccccc3OC(F)F)n3ncnc3N2)cc1` (stereo not given)?
Pf apPOL inh: -3; mHTT CaM bind: 16

How did N#C/C(=C\c1cc([N+](=O)[O-])ccc1Cl)C(=O)NCCc1c[nH]c2ccccc12 do in these assays?
Pf apPOL inh: -4; mHTT CaM bind: 96*

How did O=C(CC(NCc1ccco1)C(=O)O)Nc1cc(Cl)ccc1O (stereo not given) do in these assays?
Pf apPOL inh: 1; mHTT CaM bind: 5

How did CCn1nnc2c(Nc3cccc(C(C)=O)c3)ncnc21 do in these assays?
Pf apPOL inh: 2; mHTT CaM bind: -1

How did CCN(CC)c1ccc(C2N(C(=O)c3ccccc3)CCN2S(=O)(=O)c2ccccc2)cc1 (stereo not given) do in these assays?
Pf apPOL inh: 2; mHTT CaM bind: 37

What do the screens show for `Cc1ccc(O)c(C(=O)CC(=O)c2ccco2)c1`?
Pf apPOL inh: -1; mHTT CaM bind: 44

What do the screens show for `N#CC(=Cc1[nH]c2ccccc2c1O)C(=N)N1CCOCC1`?
Pf apPOL inh: -1; mHTT CaM bind: 18

Results for CCCCCOc1ccc(NC(=O)CSc2cccc3cccnc23)cc1 ?
Pf apPOL inh: -2; mHTT CaM bind: 83*

What do the screens show for `COc1ccccc1NC(=O)CN(c1ccccc1C)S(=O)(=O)c1ccc(C)cc1`?
Pf apPOL inh: -2; mHTT CaM bind: -1

Results for CC(C)CC1C(=O)N(Cc2cn(CCC3OCCO3)nn2)CCS(=O)(=O)N1Cc1ccc(-c2ccc(F)cc2)cc1 (stereo not given) ?
Pf apPOL inh: -7; mHTT CaM bind: 68*

Results for O=C(Cc1ccccc1)Nc1ccc(N2CCCC2)cc1 ?
Pf apPOL inh: -10; mHTT CaM bind: 92*

What do the screens show for `COc1ccc(C(=O)Nc2nc3ccc(C)cc3s2)cc1OC`?
Pf apPOL inh: 2; mHTT CaM bind: 51*!

Results for COCCn1cc2c3c(cccc31)CN(C(=O)Cc1ccccc1C)CC2 ?
Pf apPOL inh: -2; mHTT CaM bind: 63*

Results for COCCCNC(=O)c1nc(-c2cccc(F)c2)n2c1CCCCC2 ?
Pf apPOL inh: 3; mHTT CaM bind: 5

How did COc1ccc(-c2cc(O)cc3sc(=O)oc23)cc1 do in these assays?
Pf apPOL inh: 2; mHTT CaM bind: 74*

Results for Cn1nc(C(=O)Nc2ccc(OC(F)(F)F)cc2)ccc1=O ?
Pf apPOL inh: -123; mHTT CaM bind: -7

What do the screens show for `CC1=NN(C(=O)Cc2ccccc2)C(O)(c2ccc(Br)cc2)C1` (stereo not given)?
Pf apPOL inh: -1; mHTT CaM bind: 16

What do the screens show for `CCOc1ccc(/C=C2/C(=O)ON=C2C)cc1Cl`?
Pf apPOL inh: 6; mHTT CaM bind: 67*

What do the screens show for `CC(C)(C)C1CCc2onc(C(=O)Nc3ccc(F)cc3F)c2C1` (stereo not given)?
Pf apPOL inh: -8; mHTT CaM bind: -4

How did CN1CCCc2cc(CCNS(=O)(=O)c3cccs3)ccc21 do in these assays?
Pf apPOL inh: -5; mHTT CaM bind: 51*

How did CCOc1cc(/C=C2/SC(=O)NC2=O)cc([N+](=O)[O-])c1O do in these assays?
Pf apPOL inh: -2; mHTT CaM bind: 28

What do the screens show for `COc1cccc(C=C2Oc3c(ccc4c3CN(Cc3ccccn3)CO4)C2=O)c1OC`?
Pf apPOL inh: -92; mHTT CaM bind: 100*

Results for COc1cccc(C2CC(c3ccc(Br)cc3)Nc3ncnn32)c1OC (stereo not given) ?
Pf apPOL inh: -8; mHTT CaM bind: 51*

What do the screens show for `NC(=O)C1CCN(C(=O)c2ccccc2F)CC1`?
Pf apPOL inh: -1; mHTT CaM bind: -9

Results for O=C(Nc1c2c(nn1-c1ccc(Cl)cc1)CSC2)c1cccc(F)c1 ?
Pf apPOL inh: 2; mHTT CaM bind: 15

What do the screens show for `COC(=O)C(C)Oc1ccc2oc(=O)c(-c3ccc(OC)c(OC)c3)c(C)c2c1` (stereo not given)?
Pf apPOL inh: -7; mHTT CaM bind: 0

Results for O=C(Nc1nc(NC(=O)c2ccccc2)n(-c2ccccc2)n1)c1ccccc1 ?
Pf apPOL inh: -3; mHTT CaM bind: 89*

Results for CC1=C(C(=O)OC(C)C)C(c2cc(C(C)(C)C)c(O)c(C(C)(C)C)c2)NC(=O)N1 (stereo not given) ?
Pf apPOL inh: -2; mHTT CaM bind: -3

How did CC(=O)N1CCN(CC(=O)N2N=C(c3ccc(F)cc3)CC2c2ccccc2)CC1 (stereo not given) do in these assays?
Pf apPOL inh: -1; mHTT CaM bind: 35

What do the screens show for `CCn1cnc2ccc(-c3noc(-c4cccc(OC)c4)n3)cc21`?
Pf apPOL inh: 0; mHTT CaM bind: 76*

What do the screens show for `CCC(=O)N1CCN(S(=O)(=O)c2ccc(C)cc2)C1c1ccc(N(C)C)cc1` (stereo not given)?
Pf apPOL inh: -9; mHTT CaM bind: 18

What do the screens show for `Cc1nnc(NC(=O)C2CC(=O)N(CCc3c[nH]c4ccc(Cl)cc34)C2)s1` (stereo not given)?
Pf apPOL inh: 0; mHTT CaM bind: 12

What do the screens show for `O=C(Nc1cccc(Cl)c1)C(Cc1ccccc1)NS(=O)(=O)c1cccs1` (stereo not given)?
Pf apPOL inh: -3; mHTT CaM bind: 0

Screening results (PubChem)
